Measured values from publication PMC7862700, “An all-to-all approach to the identification of sequence-specific readers for epigenetic DNA modifications on cytosine”.

target: T1, ETS2 (Homo sapiens, UniProt P15036 1-469); test: DAPPL (digital affinity profiling via proximity ligation, sequencing); 10 mM Tris-HCl pH 7.5, 50 mM NaCl, 1 mM DTT, 4% glycerol, room temperature, 30 min; GST-TFs on glutathione beads, 16-mer random dsDNA library, 0.1% formaldehyde crosslink after washing; high values mean tight binding; conditions: protein: recombinant; tags: N-terminal GST; dsDNA, one strand shown
T1 sequence: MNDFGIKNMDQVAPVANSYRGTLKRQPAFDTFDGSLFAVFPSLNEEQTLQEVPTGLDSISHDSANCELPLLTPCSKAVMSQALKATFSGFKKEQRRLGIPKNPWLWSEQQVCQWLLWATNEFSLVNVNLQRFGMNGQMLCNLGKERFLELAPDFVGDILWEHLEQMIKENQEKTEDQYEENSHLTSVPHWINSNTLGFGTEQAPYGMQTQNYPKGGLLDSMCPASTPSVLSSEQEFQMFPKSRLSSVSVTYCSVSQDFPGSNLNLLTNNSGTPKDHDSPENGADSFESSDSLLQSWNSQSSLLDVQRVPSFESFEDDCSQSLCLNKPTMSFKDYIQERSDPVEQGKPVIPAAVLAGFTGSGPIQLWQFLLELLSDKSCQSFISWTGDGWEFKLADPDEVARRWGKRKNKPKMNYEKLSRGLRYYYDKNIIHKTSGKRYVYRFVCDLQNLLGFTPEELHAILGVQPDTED
In short: (§1)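 Binding signal is each hexamer's read frequency for a factor divided by its frequency in the tag-only sample. The factors were GST-fused human transcription factors from yeast, captured on glutathione beads, DNA-barcoded and pooled with that sample. Pools were incubated with 200 nmole of a random double-stranded 16-mer DNA library in Tris/NaCl/DTT/glycerol buffer at room temperature for 30 min, then washed, crosslinked with 0.1% formaldehyde, proximity-ligated with BsaI/T4 ligase (1 h, 37 °C), PCR-amplified and sequenced on an Illumina NextSeq500.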

| Sequence | binding signal |
| --- | --- |
| ACCTAG | 1.06 fold enrichment (6-mer frequency, TF over GST control) |
| GCTAAG | 1.04 fold enrichment (6-mer frequency, TF over GST control) |
| GATTTA | 1 fold enrichment (6-mer frequency, TF over GST control) |
| TGGATA | 1.06 fold enrichment (6-mer frequency, TF over GST control) |
| ATAAGA | 1.09 fold enrichment (6-mer frequency, TF over GST control) |
| CTAGAA | 1.02 fold enrichment (6-mer frequency, TF over GST control) |
| GATCTA | 1.04 fold enrichment (6-mer frequency, TF over GST control) |
| GCTAGT | 1.07 fold enrichment (6-mer frequency, TF over GST control) |
| AGCTAG | 1.07 fold enrichment (6-mer frequency, TF over GST control) |
| TAAGGG | 1 fold enrichment (6-mer frequency, TF over GST control) |
| AGTCTC | 1.05 fold enrichment (6-mer frequency, TF over GST control) |
| TGATTA | 1.03 fold enrichment (6-mer frequency, TF over GST control) |
| TAGATA | 1.05 fold enrichment (6-mer frequency, TF over GST control) |
| CCCCAG | 1.04 fold enrichment (6-mer frequency, TF over GST control) |
| TGATAG | 1.06 fold enrichment (6-mer frequency, TF over GST control) |
| GCCCGA | 1.08 fold enrichment (6-mer frequency, TF over GST control) |
| GTTCGC | 1 fold enrichment (6-mer frequency, TF over GST control) |
| GGATCT | 1 fold enrichment (6-mer frequency, TF over GST control) |
| TTAGAT | 1.01 fold enrichment (6-mer frequency, TF over GST control) |
| TTGCCA | 1.05 fold enrichment (6-mer frequency, TF over GST control) |
| TCAATC | 1.04 fold enrichment (6-mer frequency, TF over GST control) |
| ATAAGT | 1.06 fold enrichment (6-mer frequency, TF over GST control) |
| TCTAGA | 1.05 fold enrichment (6-mer frequency, TF over GST control) |
| TAGACT | 1.02 fold enrichment (6-mer frequency, TF over GST control) |
| GCTGGT | 1.17 fold enrichment (6-mer frequency, TF over GST control) |
| CGTTTA | 1.16 fold enrichment (6-mer frequency, TF over GST control) |
| GATCAA | 1.04 fold enrichment (6-mer frequency, TF over GST control) |
| CGTCTG | 1.08 fold enrichment (6-mer frequency, TF over GST control) |
| TAAGCA | 1.07 fold enrichment (6-mer frequency, TF over GST control) |
| CATGCG | 1 fold enrichment (6-mer frequency, TF over GST control) |

target: T2, SPDEF (Homo sapiens, UniProt O95238 1-335); test: as above; conditions: protein: recombinant; tags: N-terminal GST; dsDNA, one strand shown
T2 sequence: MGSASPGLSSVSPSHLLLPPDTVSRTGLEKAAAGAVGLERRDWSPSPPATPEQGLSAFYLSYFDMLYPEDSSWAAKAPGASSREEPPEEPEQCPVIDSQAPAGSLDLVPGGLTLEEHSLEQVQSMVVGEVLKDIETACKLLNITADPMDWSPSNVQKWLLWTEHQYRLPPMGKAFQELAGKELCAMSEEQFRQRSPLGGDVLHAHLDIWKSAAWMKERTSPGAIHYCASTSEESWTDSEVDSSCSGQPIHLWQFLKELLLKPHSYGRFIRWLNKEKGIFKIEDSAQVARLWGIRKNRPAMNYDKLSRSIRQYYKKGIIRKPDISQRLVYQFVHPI
In short: as §1

| Sequence | binding signal |
| --- | --- |
| GCTAAG | 1.11 fold enrichment (6-mer frequency, TF over GST control) |
| GATTTA | 1.08 fold enrichment (6-mer frequency, TF over GST control) |
| TGGATA | 1.06 fold enrichment (6-mer frequency, TF over GST control) |
| ATAAGA | 1.15 fold enrichment (6-mer frequency, TF over GST control) |
| CTAGAA | 1.01 fold enrichment (6-mer frequency, TF over GST control) |
| TGAATC | 1.11 fold enrichment (6-mer frequency, TF over GST control) |
| GATCTA | 1.1 fold enrichment (6-mer frequency, TF over GST control) |
| GCTAGT | 1.07 fold enrichment (6-mer frequency, TF over GST control) |
| CTTAAG | 1.04 fold enrichment (6-mer frequency, TF over GST control) |
| TGATTA | 1.01 fold enrichment (6-mer frequency, TF over GST control) |
| TAGATA | 1.06 fold enrichment (6-mer frequency, TF over GST control) |
| TCGAGC | 1.08 fold enrichment (6-mer frequency, TF over GST control) |
| GGATCT | 1.54 fold enrichment (6-mer frequency, TF over GST control) |
| TTAGAT | 1.08 fold enrichment (6-mer frequency, TF over GST control) |
| TTGCCA | 1.14 fold enrichment (6-mer frequency, TF over GST control) |
| ATAAGT | 1.05 fold enrichment (6-mer frequency, TF over GST control) |
| CTAGCC | 1.02 fold enrichment (6-mer frequency, TF over GST control) |
| TTAAGA | 1.06 fold enrichment (6-mer frequency, TF over GST control) |
| GCTGGT | 1.2 fold enrichment (6-mer frequency, TF over GST control) |
| CGTTTA | 1.14 fold enrichment (6-mer frequency, TF over GST control) |
| GATCAA | 1.05 fold enrichment (6-mer frequency, TF over GST control) |
| CGTCTG | 1.05 fold enrichment (6-mer frequency, TF over GST control) |
| TAAGCA | 1.06 fold enrichment (6-mer frequency, TF over GST control) |
| CATGCG | 1.01 fold enrichment (6-mer frequency, TF over GST control) |

target: T3, ETV7 (Homo sapiens, UniProt Q9Y603 1-341); test: as above; conditions: protein: recombinant; tags: N-terminal GST; dsDNA, one strand shown
T3 sequence: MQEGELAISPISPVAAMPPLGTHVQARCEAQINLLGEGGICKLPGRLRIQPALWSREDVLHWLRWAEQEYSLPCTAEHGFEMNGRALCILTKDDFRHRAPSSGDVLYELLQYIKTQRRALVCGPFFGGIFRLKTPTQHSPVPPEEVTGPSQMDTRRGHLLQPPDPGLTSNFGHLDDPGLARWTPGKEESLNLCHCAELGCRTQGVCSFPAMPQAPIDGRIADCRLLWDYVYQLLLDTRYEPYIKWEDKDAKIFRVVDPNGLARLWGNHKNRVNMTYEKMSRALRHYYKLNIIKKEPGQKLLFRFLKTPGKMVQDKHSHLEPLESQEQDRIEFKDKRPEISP
In short: as §1

| Sequence | binding signal |
| --- | --- |
| ACCTAG | 1.11 fold enrichment (6-mer frequency, TF over GST control) |
| ATAAGA | 1.04 fold enrichment (6-mer frequency, TF over GST control) |
| CTAGAA | 1.02 fold enrichment (6-mer frequency, TF over GST control) |
| GATCTA | 1.1 fold enrichment (6-mer frequency, TF over GST control) |
| GCTAGT | 1.13 fold enrichment (6-mer frequency, TF over GST control) |
| AGATCT | 1.05 fold enrichment (6-mer frequency, TF over GST control) |
| AGCTAG | 1.17 fold enrichment (6-mer frequency, TF over GST control) |
| CTTAAG | 1.04 fold enrichment (6-mer frequency, TF over GST control) |
| TAAAGG | 1.09 fold enrichment (6-mer frequency, TF over GST control) |
| TGAAGA | 1.04 fold enrichment (6-mer frequency, TF over GST control) |
| TGATTA | 1.05 fold enrichment (6-mer frequency, TF over GST control) |
| TAGATA | 1.02 fold enrichment (6-mer frequency, TF over GST control) |
| TCGAGC | 1.09 fold enrichment (6-mer frequency, TF over GST control) |
| GTTCGC | 1.02 fold enrichment (6-mer frequency, TF over GST control) |
| GGATCT | 1.07 fold enrichment (6-mer frequency, TF over GST control) |
| TTAGAT | 1.03 fold enrichment (6-mer frequency, TF over GST control) |
| TTGCCA | 1.03 fold enrichment (6-mer frequency, TF over GST control) |
| TCAATC | 1.01 fold enrichment (6-mer frequency, TF over GST control) |
| ATAAGT | 1.05 fold enrichment (6-mer frequency, TF over GST control) |
| TCTAGA | 1.03 fold enrichment (6-mer frequency, TF over GST control) |
| CTAGCC | 1.02 fold enrichment (6-mer frequency, TF over GST control) |
